# Data from article PMC11062922 (Nature Chemical Biology, 2023).
# Where two headings read alike, the source gives them in different places.
# Assays:
# PKN3 [1] = conditions: hek293t cells
# AAK1 = system: AAK1; design: species or system human, MV4-11 + K-562 + COLO205 + SK-N-BE2 + OVCAR-8; conditions: read-out: apparent Kd; compound concentrations:100 nM and 1000 nM (sheet 'Samples'); n = 1
# BMP2K = system: BMP2K; design: species or system human, MV4-11 + K-562 + COLO205 + SK-N-BE2 + OVCAR-8; conditions: read-out: apparent Kd; compound concentrations:100 nM and 1000 nM (sheet 'Samples'); n = 1
# CLK1 = system: CLK1; design: species or system human, MV4-11 + K-562 + COLO205 + SK-N-BE2 + OVCAR-8; conditions: read-out: apparent Kd; compound concentrations:100 nM and 1000 nM (sheet 'Samples'); n = 1
# CLK4 = system: CLK4; design: species or system human, MV4-11 + K-562 + COLO205 + SK-N-BE2 + OVCAR-8; conditions: read-out: apparent Kd; compound concentrations:100 nM and 1000 nM (sheet 'Samples'); n = 1
# CSNK2A1;CSNK2A3 = system: CSNK2A1;CSNK2A3; design: species or system human, MV4-11 + K-562 + COLO205 + SK-N-BE2 + OVCAR-8; conditions: read-out: apparent Kd; compound concentrations:100 nM and 1000 nM (sheet 'Samples'); n = 1
# CSNK2A2 = system: CSNK2A2; design: species or system human, MV4-11 + K-562 + COLO205 + SK-N-BE2 + OVCAR-8; conditions: read-out: apparent Kd; compound concentrations:100 nM and 1000 nM (sheet 'Samples'); n = 1
# FLT4 = system: FLT4; design: species or system human, MV4-11 + K-562 + COLO205 + SK-N-BE2 + OVCAR-8; conditions: read-out: apparent Kd; compound concentrations:100 nM and 1000 nM (sheet 'Samples'); n = 1
# GAK = system: GAK; design: species or system human, MV4-11 + K-562 + COLO205 + SK-N-BE2 + OVCAR-8; conditions: read-out: apparent Kd; compound concentrations:100 nM and 1000 nM (sheet 'Samples'); n = 1
# GSK3A = system: GSK3A; design: species or system human, MV4-11 + K-562 + COLO205 + SK-N-BE2 + OVCAR-8; conditions: read-out: apparent Kd; compound concentrations:100 nM and 1000 nM (sheet 'Samples'); n = 1
# GSK3B = system: GSK3B; design: species or system human, MV4-11 + K-562 + COLO205 + SK-N-BE2 + OVCAR-8; conditions: read-out: apparent Kd; compound concentrations:100 nM and 1000 nM (sheet 'Samples'); n = 1
# MELK = system: MELK; design: species or system human, MV4-11 + K-562 + COLO205 + SK-N-BE2 + OVCAR-8; conditions: read-out: apparent Kd; compound concentrations:100 nM and 1000 nM (sheet 'Samples'); n = 1
# NUAK1 = system: NUAK1; design: species or system human, MV4-11 + K-562 + COLO205 + SK-N-BE2 + OVCAR-8; conditions: read-out: apparent Kd; compound concentrations:100 nM and 1000 nM (sheet 'Samples'); n = 1
# PAK4 = system: PAK4; design: species or system human, MV4-11 + K-562 + COLO205 + SK-N-BE2 + OVCAR-8; conditions: read-out: apparent Kd; compound concentrations:100 nM and 1000 nM (sheet 'Samples'); n = 1
# PKN1 = system: PKN1; design: species or system human, MV4-11 + K-562 + COLO205 + SK-N-BE2 + OVCAR-8; conditions: read-out: apparent Kd; compound concentrations:100 nM and 1000 nM (sheet 'Samples'); n = 1
# PKN3 [2] = system: PKN3; design: species or system human, MV4-11 + K-562 + COLO205 + SK-N-BE2 + OVCAR-8; conditions: read-out: apparent Kd, n = 1;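 on IC50: NanoBRET target engagement in HEK293T cells transiently expressing full-length PKN3 with C-terminal NanoLuc, displacement of fluorescent tracer K5 (500 nM), BRET read after 2 h equilibration at 37 °C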
# Q6ZSR9 = Q6ZSR9 (human, UniProt Q6ZSR9); design: species or system MV4-11 + K-562 + COLO205 + SK-N-BE2 + OVCAR-8; conditions: read-out: apparent Kd; compound concentrations:100 nM and 1000 nM (sheet 'Samples'); n = 1
# RET = system: RET; design: species or system human, MV4-11 + K-562 + COLO205 + SK-N-BE2 + OVCAR-8; conditions: read-out: apparent Kd; compound concentrations:100 nM and 1000 nM (sheet 'Samples'); n = 1
# SIK2 = system: SIK2; design: species or system human, MV4-11 + K-562 + COLO205 + SK-N-BE2 + OVCAR-8; conditions: read-out: apparent Kd; compound concentrations:100 nM and 1000 nM (sheet 'Samples'); n = 1
# [3] = compound concentrations:100 nM and 1000 nM (sheet 'Samples')
# Sequence of Q6ZSR9 (Q6ZSR9 whole entry, looked up): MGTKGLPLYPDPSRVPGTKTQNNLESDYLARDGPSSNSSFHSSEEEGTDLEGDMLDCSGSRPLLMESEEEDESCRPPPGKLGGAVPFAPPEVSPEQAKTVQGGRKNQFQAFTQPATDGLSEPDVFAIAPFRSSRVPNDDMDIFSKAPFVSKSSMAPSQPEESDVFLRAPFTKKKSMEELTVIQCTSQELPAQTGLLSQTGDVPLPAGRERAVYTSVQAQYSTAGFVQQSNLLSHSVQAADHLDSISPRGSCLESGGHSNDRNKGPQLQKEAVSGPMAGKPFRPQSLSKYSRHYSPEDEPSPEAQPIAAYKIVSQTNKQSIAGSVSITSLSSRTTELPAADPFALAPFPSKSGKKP
compound,measurement,setting,value
LY3009120,IC50,"PKN3 [1]; read-out: Average, SD, n = 4",513 nM
same,IC50,PKN3 [1]; read-out: Rep 1,538 nM
same,IC50,PKN3 [1]; read-out: Rep 2,1230 nM
same,IC50,PKN3 [1]; read-out: Rep 3,112 nM
same,IC50,PKN3 [1]; read-out: Rep 4,173 nM
NCCNS(=O)(=O)c1ccc(-c2ccnc3[nH]ccc23)cc1 [GSK977617A],potency estimated from few doses,AAK1,429 nM
same,potency estimated from few doses,BMP2K,817 nM
same,potency estimated from few doses,CLK1,294 nM
same,potency estimated from few doses,CLK4,413 nM
same,potency estimated from few doses,CSNK2A1;CSNK2A3,782 nM
same,potency estimated from few doses,CSNK2A2,766 nM
same,potency estimated from few doses,FLT4,1050 nM
same,potency estimated from few doses,GAK,280 nM
same,potency estimated from few doses,GSK3A,257 nM
same,potency estimated from few doses,GSK3B,361 nM
same,potency estimated from few doses,MELK,866 nM
same,potency estimated from few doses,NUAK1,1100 nM
same,potency estimated from few doses,PAK4,652 nM
same,potency estimated from few doses,PKN1,485 nM
same,potency estimated from few doses,PKN3 [2]; [3],444 nM
same,potency estimated from few doses,Q6ZSR9,450 nM
same,potency estimated from few doses,RET,569 nM
same,potency estimated from few doses,SIK2,560 nM
Fc1ccc(-c2c(-c3ccncc3)[nH]c3cccnc23)cc1 [RO1153853-000],potency estimated from few doses,"PKN3 [2]; compound concentrations: 100 nM and 1000 nM (sheet 'Samples'), CATDS: 0.27237296502427",55.8 nM
same,IC50,"PKN3 [1]; read-out: Average, SD, n = 4",2360 nM
same,IC50,PKN3 [1]; read-out: Rep 1,8030 nM
same,IC50,PKN3 [1]; read-out: Rep 2,951 nM
same,IC50,PKN3 [1]; read-out: Rep 3,164 nM
same,IC50,PKN3 [1]; read-out: Rep 4,295 nM
Cl.ON=C1CCc2cc(-c3nc(C4CCNCC4)[nH]c3-c3ccncc3)ccc21 [SB-614067-R],potency estimated from few doses,PKN3 [2]; [3],125 nM
same,IC50,"PKN3 [1]; read-out: Average, SD, n = 4",22900 nM
same,IC50,PKN3 [1]; read-out: Rep 1,19100 nM
same,IC50,PKN3 [1]; read-out: Rep 2,20600 nM
same,IC50,PKN3 [1]; read-out: Rep 3,50100 nM
same,IC50,PKN3 [1]; read-out: Rep 4,1840 nM
